# Experimental data taken from PMC7862700, “An all-to-all approach to the identification of sequence-specific readers for epigenetic DNA modifications on cytosine”.
# Columns and labels:
# Experiment in all cases: DAPPL (digital affinity profiling via proximity ligation, sequencing); 10 mM Tris-HCl pH 7.5, 50 mM NaCl, 1 mM DTT, 4% glycerol, room temperature, 30 min; GST-TFs on glutathione beads, 16-mer random dsDNA library, 0.1% formaldehyde crosslink after washing; high values mean tight binding
# [1] = biological target: T1, FEV (Homo sapiens, UniProt Q99581 1-238); settings: protein: recombinant; tags: N-terminal GST; dsDNA, one strand shown
# T1 sequence: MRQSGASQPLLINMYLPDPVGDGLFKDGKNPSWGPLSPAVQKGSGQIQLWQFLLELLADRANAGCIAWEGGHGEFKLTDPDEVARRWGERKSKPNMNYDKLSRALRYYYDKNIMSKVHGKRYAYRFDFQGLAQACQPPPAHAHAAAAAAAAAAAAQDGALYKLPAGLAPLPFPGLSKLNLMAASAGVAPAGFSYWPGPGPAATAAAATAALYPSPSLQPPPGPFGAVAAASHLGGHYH
# Outline: (§1)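 Pools were built from human transcription factors expressed in yeast as GST fusions, captured on glutathione beads and DNA-barcoded, along with a tag-only sample. Incubation with 200 nmole of a 16-mer random double-stranded DNA library lasted 30 min at room temperature in Tris/NaCl/DTT/glycerol buffer, and was followed by washing, 0.1% formaldehyde crosslinking, proximity ligation, PCR amplification and Illumina NextSeq500 sequencing. Binding signal is the quotient of each hexamer's read frequency for a factor and its frequency for the tag-only sample.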
# [2] = biological target: ETV5 (Homo sapiens, UniProt P41161 1-510); settings: protein: recombinant; tags: N-terminal GST; dsDNA, one strand shown
# Outline: as §1
# [3] = biological target: HSF1 (Homo sapiens, UniProt Q00613 1-529); settings: protein: recombinant; tags: N-terminal GST; chain copies: 3; dsDNA, one strand shown
# Outline: as §1
# [4] = biological target: T2, SPIC (Homo sapiens, UniProt Q8N5J4 1-248); settings: protein: recombinant; tags: N-terminal GST; dsDNA, one strand shown
# T2 sequence: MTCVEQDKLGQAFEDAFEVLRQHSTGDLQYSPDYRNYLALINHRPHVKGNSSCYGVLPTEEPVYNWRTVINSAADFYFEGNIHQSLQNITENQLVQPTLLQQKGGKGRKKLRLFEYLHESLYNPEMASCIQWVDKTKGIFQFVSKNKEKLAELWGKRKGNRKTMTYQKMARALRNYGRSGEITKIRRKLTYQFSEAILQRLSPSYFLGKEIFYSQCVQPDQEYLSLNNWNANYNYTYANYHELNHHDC
# Outline: as §1
# [5] = biological target: ELF4 (Homo sapiens, UniProt Q99607 1-663); settings: protein: recombinant; tags: N-terminal GST; dsDNA, one strand shown
# Outline: as §1
# [6] = biological target: T3, ELK4 (Homo sapiens, UniProt P28324-2 1-405); settings: protein: recombinant; tags: N-terminal GST; dsDNA, one strand shown
# T3 sequence: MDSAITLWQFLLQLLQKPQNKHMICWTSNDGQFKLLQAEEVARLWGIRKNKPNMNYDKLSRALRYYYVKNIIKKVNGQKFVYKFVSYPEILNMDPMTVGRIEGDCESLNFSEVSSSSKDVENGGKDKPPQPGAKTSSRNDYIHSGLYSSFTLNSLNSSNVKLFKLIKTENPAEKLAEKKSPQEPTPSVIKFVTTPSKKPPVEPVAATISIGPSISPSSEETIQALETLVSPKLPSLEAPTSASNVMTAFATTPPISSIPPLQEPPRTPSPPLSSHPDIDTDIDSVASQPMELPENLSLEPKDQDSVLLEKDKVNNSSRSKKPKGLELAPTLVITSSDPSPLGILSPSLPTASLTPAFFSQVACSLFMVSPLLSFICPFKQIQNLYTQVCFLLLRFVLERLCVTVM
# Outline: as §1
# [7] = biological target: T4, ETV2 (Homo sapiens, UniProt O00321 1-342); settings: protein: recombinant; tags: N-terminal GST; dsDNA, one strand shown
# T4 sequence: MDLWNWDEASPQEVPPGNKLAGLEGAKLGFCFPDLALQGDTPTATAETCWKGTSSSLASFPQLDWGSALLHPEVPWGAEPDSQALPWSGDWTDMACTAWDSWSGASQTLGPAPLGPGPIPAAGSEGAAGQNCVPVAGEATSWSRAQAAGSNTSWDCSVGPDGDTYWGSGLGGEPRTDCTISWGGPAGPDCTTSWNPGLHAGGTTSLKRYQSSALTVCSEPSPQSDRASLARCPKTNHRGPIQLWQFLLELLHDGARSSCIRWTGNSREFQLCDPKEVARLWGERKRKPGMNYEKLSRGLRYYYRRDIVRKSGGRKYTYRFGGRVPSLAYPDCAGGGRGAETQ
# Outline: as §1
# [8] = biological target: T5, ELF3 (Homo sapiens, UniProt P78545 1-371); settings: protein: recombinant; tags: N-terminal GST; dsDNA, one strand shown
# T5 sequence: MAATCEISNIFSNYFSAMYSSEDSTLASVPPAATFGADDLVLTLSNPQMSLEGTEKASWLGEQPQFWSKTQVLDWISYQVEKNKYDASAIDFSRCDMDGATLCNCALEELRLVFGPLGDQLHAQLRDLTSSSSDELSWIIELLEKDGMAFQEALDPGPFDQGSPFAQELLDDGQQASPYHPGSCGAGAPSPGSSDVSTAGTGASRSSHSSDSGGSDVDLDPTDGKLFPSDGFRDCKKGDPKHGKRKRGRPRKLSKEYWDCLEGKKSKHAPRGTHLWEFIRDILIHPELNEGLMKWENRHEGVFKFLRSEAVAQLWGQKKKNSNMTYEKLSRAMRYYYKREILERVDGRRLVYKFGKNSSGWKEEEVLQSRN
# Outline: as §1
# [9] = biological target: CRX (Homo sapiens, UniProt O43186 1-299); settings: protein: recombinant; tags: N-terminal GST; dsDNA, one strand shown
# Outline: as §1
# [10] = biological target: ETV1 (Homo sapiens, UniProt P50549 1-477); settings: protein: recombinant; tags: N-terminal GST; dsDNA, one strand shown
# Outline: as §1
# [11] = biological target: T6, ERF (Homo sapiens, UniProt P50548 1-548); settings: protein: recombinant; tags: N-terminal GST; dsDNA, one strand shown
# T6 sequence: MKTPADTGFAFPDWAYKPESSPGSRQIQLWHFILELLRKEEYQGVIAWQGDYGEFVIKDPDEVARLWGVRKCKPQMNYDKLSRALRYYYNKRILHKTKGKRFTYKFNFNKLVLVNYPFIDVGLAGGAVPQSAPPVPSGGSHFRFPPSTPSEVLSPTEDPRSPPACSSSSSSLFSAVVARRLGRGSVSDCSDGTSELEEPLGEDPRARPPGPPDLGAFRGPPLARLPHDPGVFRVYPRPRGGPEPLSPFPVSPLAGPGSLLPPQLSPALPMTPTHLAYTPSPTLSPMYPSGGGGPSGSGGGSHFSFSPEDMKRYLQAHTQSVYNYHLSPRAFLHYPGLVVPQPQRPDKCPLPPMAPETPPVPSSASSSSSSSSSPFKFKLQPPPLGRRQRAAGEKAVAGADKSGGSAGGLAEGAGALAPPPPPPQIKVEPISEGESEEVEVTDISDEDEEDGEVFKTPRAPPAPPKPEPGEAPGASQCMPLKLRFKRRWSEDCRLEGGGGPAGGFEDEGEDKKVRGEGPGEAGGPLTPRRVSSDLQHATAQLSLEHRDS
# Outline: as §1
# [12] = biological target: T7, ETV3L (Homo sapiens, UniProt Q6ZN32 1-361); settings: protein: recombinant; tags: N-terminal GST; dsDNA, one strand shown
# T7 sequence: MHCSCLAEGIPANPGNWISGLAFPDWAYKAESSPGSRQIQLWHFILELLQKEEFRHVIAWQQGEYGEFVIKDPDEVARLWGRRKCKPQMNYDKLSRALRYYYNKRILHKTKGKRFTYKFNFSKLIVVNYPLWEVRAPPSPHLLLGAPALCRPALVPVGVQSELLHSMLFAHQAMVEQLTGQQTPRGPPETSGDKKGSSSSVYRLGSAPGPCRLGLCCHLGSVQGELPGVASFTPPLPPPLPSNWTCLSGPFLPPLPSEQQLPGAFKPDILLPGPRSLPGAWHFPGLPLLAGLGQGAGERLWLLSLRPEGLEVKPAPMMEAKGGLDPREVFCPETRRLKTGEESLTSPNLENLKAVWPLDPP
# Outline: as §1
# [13] = biological target: T8, ETS2 (Homo sapiens, UniProt P15036 1-469); settings: protein: recombinant; tags: N-terminal GST; dsDNA, one strand shown
# T8 sequence: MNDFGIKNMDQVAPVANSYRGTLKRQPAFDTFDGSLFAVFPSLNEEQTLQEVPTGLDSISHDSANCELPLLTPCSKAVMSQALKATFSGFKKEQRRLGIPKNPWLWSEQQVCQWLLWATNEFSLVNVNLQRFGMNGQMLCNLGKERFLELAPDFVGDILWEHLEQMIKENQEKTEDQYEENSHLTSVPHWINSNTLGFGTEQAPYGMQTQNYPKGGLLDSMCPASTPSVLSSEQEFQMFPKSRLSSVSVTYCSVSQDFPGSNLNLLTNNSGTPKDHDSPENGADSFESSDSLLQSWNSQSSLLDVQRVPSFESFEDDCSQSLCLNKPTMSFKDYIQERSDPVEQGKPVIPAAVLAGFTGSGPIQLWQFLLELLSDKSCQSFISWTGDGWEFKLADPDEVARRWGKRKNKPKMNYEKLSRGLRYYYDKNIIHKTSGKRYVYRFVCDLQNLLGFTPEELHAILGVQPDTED
# Outline: as §1
# [14] = biological target: T9, SPDEF (Homo sapiens, UniProt O95238 1-335); settings: protein: recombinant; tags: N-terminal GST; dsDNA, one strand shown
# T9 sequence: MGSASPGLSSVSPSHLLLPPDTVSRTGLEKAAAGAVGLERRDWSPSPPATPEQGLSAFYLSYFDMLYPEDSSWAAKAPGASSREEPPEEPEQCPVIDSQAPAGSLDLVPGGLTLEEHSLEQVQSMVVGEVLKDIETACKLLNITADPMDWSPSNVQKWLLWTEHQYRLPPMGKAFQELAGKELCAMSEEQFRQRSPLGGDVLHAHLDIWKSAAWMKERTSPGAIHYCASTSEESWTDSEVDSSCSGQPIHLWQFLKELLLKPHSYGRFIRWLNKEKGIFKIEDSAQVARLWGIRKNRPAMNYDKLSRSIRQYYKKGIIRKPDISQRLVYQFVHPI
# Outline: as §1
# [15] = biological target: T10, ETV7 (Homo sapiens, UniProt Q9Y603 1-341); settings: protein: recombinant; tags: N-terminal GST; dsDNA, one strand shown
# T10 sequence: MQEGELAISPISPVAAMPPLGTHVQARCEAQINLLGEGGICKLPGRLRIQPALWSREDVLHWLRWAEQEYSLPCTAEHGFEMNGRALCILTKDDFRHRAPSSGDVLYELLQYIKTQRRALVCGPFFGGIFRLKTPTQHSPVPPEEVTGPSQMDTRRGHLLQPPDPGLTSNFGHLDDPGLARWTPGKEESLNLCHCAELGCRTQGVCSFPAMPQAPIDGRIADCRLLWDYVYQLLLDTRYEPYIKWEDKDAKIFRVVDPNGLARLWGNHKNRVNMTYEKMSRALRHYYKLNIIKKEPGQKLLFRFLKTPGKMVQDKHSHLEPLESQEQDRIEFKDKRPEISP
# Outline: as §1
# [16] = biological target: T11, ELF5 (Homo sapiens, UniProt Q9UKW6-2 1-255); settings: protein: recombinant; tags: N-terminal GST; dsDNA, one strand shown
# T11 sequence: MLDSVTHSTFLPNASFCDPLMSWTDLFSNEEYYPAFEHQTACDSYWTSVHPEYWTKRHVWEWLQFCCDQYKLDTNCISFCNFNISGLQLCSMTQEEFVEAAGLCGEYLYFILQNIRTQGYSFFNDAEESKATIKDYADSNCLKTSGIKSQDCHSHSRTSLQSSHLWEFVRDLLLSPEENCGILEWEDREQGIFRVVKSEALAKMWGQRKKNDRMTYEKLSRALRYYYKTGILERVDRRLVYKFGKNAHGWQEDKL
# Outline: as §1
# [17] = biological target: T12, ETV3 (Homo sapiens, UniProt P41162-2 1-143); settings: protein: recombinant; tags: N-terminal GST; dsDNA, one strand shown
# T12 sequence: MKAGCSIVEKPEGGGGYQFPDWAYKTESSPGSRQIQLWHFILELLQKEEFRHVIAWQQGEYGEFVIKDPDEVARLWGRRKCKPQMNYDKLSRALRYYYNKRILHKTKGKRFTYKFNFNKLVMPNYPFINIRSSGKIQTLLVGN
# Outline: as §1
# [18] = biological target: ETV6 (Homo sapiens, UniProt P41212 1-452); settings: protein: recombinant; tags: N-terminal GST; dsDNA, one strand shown
# Outline: as §1
# Chain of ETV5 (P41161 whole entry): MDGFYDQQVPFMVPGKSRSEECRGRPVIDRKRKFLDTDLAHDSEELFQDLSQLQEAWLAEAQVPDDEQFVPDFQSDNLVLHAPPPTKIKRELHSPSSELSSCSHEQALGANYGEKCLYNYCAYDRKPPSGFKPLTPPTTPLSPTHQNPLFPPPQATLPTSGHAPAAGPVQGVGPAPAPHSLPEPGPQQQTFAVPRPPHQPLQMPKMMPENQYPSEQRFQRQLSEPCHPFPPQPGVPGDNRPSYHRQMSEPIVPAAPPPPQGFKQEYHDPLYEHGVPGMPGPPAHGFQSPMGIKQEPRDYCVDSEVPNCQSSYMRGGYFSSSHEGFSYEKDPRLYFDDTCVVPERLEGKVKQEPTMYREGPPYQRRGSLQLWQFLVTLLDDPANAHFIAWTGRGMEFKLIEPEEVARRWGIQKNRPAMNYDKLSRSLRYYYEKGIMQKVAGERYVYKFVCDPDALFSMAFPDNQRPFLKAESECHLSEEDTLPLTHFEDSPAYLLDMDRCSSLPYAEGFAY
# Chain of ETV1 (P50549 whole entry): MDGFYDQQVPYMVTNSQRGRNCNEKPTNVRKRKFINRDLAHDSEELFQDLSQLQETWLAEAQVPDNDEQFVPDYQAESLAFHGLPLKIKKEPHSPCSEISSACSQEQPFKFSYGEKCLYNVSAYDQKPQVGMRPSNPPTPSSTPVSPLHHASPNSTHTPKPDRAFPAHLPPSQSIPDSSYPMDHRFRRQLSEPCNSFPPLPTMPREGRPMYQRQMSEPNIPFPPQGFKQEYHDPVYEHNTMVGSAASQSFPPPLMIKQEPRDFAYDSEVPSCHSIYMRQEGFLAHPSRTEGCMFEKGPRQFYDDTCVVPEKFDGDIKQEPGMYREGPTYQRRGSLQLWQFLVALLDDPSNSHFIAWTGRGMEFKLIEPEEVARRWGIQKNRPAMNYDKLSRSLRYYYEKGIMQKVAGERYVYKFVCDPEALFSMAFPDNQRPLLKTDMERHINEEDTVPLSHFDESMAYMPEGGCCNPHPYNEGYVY
# Chain of ETV6 (P41212 whole entry): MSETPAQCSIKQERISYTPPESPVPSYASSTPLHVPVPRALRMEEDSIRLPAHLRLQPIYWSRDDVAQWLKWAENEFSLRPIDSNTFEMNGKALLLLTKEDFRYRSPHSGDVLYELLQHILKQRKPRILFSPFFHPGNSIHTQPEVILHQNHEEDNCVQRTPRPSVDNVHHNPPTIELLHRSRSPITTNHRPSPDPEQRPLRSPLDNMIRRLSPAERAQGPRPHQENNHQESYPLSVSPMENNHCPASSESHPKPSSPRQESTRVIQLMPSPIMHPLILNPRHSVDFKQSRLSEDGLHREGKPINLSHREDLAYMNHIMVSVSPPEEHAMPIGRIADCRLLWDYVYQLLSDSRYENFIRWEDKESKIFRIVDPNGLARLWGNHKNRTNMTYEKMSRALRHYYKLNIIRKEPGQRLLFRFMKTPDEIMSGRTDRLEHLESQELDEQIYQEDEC
# Chain of ELF4 (Q99607 whole entry): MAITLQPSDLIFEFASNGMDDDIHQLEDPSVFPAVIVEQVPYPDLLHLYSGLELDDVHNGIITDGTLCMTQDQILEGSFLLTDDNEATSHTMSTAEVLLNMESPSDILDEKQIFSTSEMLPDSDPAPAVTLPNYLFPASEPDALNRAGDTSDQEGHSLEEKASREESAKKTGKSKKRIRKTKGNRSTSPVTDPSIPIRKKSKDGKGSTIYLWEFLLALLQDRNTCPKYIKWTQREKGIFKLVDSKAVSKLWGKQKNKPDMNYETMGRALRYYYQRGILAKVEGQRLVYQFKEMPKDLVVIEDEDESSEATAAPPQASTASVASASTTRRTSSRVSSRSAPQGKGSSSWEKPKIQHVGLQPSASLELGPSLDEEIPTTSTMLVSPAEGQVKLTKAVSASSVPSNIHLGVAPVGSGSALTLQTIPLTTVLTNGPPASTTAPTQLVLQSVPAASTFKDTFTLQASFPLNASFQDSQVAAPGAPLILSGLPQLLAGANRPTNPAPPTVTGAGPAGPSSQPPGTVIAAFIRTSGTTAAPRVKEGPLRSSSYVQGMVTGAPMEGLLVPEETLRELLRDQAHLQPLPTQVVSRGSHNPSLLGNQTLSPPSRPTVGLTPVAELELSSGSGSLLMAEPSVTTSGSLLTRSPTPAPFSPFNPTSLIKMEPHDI
# Chain of HSF1 (Q00613 whole entry): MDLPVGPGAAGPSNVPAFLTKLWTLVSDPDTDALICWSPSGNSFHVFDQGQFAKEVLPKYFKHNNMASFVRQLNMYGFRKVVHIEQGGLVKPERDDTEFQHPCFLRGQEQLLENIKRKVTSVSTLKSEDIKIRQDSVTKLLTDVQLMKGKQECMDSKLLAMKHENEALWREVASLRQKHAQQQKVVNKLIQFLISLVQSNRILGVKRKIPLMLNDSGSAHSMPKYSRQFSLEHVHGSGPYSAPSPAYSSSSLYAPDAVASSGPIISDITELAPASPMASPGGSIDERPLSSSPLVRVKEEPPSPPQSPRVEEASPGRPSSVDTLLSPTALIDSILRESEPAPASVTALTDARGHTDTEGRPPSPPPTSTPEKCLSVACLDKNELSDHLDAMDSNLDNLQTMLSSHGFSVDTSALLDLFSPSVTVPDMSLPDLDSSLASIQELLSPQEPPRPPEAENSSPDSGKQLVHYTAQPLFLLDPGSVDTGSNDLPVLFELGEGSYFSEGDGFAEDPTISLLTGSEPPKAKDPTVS
# Chain of CRX (O43186 whole entry): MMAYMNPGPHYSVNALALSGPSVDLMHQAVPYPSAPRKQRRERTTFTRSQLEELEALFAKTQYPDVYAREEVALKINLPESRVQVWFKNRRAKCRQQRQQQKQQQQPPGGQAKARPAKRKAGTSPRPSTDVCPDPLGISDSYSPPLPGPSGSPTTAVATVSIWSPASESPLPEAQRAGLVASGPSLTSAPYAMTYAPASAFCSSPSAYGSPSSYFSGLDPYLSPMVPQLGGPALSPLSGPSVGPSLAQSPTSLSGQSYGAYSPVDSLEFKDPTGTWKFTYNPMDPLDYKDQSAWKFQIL
sequence,measurement,setting,value
TATATC,binding signal,[1],"1.58 fold enrichment (6-mer frequency, TF over GST control)"
same,binding signal,[2],"1.6 fold enrichment (6-mer frequency, TF over GST control)"
same,binding signal,[3],"1.33 fold enrichment (6-mer frequency, TF over GST control)"
same,binding signal,[4],"1.67 fold enrichment (6-mer frequency, TF over GST control)"
same,binding signal,[5],"1.58 fold enrichment (6-mer frequency, TF over GST control)"
same,binding signal,[6],"1.53 fold enrichment (6-mer frequency, TF over GST control)"
same,binding signal,[7],"1.54 fold enrichment (6-mer frequency, TF over GST control)"
same,binding signal,[8],"1.36 fold enrichment (6-mer frequency, TF over GST control)"
same,binding signal,[9],"1.67 fold enrichment (6-mer frequency, TF over GST control)"
same,binding signal,[10],"1.54 fold enrichment (6-mer frequency, TF over GST control)"
same,binding signal,[11],"1.61 fold enrichment (6-mer frequency, TF over GST control)"
same,binding signal,[12],"1.56 fold enrichment (6-mer frequency, TF over GST control)"
same,binding signal,[13],"1.64 fold enrichment (6-mer frequency, TF over GST control)"
same,binding signal,[14],"2.19 fold enrichment (6-mer frequency, TF over GST control)"
same,binding signal,[15],"1.48 fold enrichment (6-mer frequency, TF over GST control)"
same,binding signal,[16],"1.66 fold enrichment (6-mer frequency, TF over GST control)"
same,binding signal,[17],"1.68 fold enrichment (6-mer frequency, TF over GST control)"
same,binding signal,[18],"1.5 fold enrichment (6-mer frequency, TF over GST control)"
